# Experimental data published in PMC7862700, “An all-to-all approach to the identification of sequence-specific readers for epigenetic DNA modifications on cytosine”.
# Tests used:
# Test in all cases: DAPPL (digital affinity profiling via proximity ligation, sequencing); 10 mM Tris-HCl pH 7.5, 50 mM NaCl, 1 mM DTT, 4% glycerol, room temperature, 30 min; GST-TFs on glutathione beads, 16-mer random dsDNA library, 0.1% formaldehyde crosslink after washing; high values mean tight binding
# FLI1 = target: T1, FLI1 (Homo sapiens, UniProt Q01543 1-452); settings: protein: recombinant; tags: N-terminal GST; dsDNA, one strand shown
# T1 sequence: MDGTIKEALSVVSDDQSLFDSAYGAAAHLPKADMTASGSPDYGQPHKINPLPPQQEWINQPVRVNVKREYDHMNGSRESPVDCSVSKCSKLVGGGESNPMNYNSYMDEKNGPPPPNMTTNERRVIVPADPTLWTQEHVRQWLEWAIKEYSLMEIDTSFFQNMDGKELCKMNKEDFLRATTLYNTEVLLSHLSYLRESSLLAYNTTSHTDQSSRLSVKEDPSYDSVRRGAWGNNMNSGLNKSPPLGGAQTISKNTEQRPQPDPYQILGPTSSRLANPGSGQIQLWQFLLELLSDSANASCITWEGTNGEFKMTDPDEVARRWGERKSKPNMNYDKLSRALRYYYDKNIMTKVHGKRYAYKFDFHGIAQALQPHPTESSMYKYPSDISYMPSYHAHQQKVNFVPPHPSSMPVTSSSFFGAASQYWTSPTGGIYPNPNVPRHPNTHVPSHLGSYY
# How it was run: (§1)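 Pools of DNA-barcoded human transcription factors, expressed in yeast as GST fusions on glutathione beads and combined with a tag-only sample, were incubated with 200 nmole of a 16-mer random double-stranded DNA library. Incubation took 30 min at room temperature in Tris/NaCl/DTT/glycerol buffer and was followed by washing, 0.1% formaldehyde crosslinking, proximity ligation (BsaI/T4 ligase, 1 h, 37 °C), PCR amplification and sequencing on an Illumina NextSeq500. Binding signal is the ratio of a hexamer's read frequency for a factor to its frequency for the tag-only sample.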
# ELK1 = target: T2, ELK1 (Homo sapiens, UniProt P19419 1-428); settings: protein: recombinant; tags: N-terminal GST; dsDNA, one strand shown
# T2 sequence: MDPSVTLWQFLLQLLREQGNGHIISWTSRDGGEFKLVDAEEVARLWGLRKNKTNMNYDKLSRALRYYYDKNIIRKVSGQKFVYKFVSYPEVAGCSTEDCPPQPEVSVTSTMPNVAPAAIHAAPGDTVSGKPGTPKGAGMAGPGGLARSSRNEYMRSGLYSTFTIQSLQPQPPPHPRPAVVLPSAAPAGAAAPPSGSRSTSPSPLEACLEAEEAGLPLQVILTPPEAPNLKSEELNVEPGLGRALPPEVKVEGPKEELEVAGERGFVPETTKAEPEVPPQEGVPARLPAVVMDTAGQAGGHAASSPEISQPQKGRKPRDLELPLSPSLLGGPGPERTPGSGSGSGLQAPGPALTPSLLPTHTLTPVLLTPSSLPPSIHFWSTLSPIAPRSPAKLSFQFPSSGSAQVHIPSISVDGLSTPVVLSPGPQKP
# How it was run: as §1
# GABPA = target: T3, GABPA (Homo sapiens, UniProt Q06546 1-454); settings: protein: recombinant; tags: N-terminal GST; dsDNA, one strand shown
# T3 sequence: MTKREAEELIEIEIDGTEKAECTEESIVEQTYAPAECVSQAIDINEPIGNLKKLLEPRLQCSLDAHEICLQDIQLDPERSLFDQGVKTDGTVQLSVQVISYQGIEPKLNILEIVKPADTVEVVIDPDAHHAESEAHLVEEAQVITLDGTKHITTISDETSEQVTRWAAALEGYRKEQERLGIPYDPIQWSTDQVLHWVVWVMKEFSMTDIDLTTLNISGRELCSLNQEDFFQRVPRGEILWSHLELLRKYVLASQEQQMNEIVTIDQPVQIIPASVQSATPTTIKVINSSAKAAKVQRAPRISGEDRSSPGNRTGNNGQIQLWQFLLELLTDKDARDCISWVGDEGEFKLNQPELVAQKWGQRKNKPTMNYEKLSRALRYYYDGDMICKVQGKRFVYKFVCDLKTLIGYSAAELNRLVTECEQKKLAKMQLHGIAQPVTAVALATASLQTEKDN
# How it was run: as §1
# ERG = target: T4, ERG (Homo sapiens, UniProt P11308 1-479); settings: protein: recombinant; tags: N-terminal GST; dsDNA, one strand shown
# T4 sequence: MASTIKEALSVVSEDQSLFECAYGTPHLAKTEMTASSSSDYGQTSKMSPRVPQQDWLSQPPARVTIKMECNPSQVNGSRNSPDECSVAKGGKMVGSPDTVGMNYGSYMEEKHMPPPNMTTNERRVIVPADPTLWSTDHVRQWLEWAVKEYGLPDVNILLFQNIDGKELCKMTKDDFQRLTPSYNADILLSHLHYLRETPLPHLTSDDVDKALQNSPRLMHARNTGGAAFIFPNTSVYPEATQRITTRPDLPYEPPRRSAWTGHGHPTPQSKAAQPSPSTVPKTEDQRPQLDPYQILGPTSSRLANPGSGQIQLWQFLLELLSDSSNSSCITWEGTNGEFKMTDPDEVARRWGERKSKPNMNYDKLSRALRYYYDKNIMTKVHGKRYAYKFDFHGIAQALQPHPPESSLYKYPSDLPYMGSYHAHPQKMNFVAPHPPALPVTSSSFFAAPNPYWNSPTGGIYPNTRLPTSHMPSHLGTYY
# How it was run: as §1
# ELF1 = ELF1 (Homo sapiens, UniProt P32519 1-619); settings: protein: recombinant; tags: N-terminal GST; dsDNA, one strand shown
# ELF1, sequence (P32519 whole entry): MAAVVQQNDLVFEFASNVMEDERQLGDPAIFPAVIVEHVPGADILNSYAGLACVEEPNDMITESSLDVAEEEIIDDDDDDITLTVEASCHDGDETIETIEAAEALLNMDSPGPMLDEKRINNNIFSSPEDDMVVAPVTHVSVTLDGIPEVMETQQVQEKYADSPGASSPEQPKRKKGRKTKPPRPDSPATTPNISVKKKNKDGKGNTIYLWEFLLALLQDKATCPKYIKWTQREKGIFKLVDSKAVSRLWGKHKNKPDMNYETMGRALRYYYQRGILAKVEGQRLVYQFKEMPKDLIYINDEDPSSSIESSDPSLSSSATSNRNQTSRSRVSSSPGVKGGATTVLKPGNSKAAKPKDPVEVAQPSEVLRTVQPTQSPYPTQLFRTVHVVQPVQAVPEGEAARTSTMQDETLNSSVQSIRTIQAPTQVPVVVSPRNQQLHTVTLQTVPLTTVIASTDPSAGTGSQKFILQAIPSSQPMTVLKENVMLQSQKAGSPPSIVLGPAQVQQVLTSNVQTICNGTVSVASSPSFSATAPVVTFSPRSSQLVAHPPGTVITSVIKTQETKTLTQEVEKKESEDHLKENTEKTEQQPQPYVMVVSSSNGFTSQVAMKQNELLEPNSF
# How it was run: as §1
# EHF = target: T5, EHF (Homo sapiens, UniProt Q9NZC4 1-300); settings: protein: recombinant; tags: N-terminal GST; dsDNA, one strand shown
# T5 sequence: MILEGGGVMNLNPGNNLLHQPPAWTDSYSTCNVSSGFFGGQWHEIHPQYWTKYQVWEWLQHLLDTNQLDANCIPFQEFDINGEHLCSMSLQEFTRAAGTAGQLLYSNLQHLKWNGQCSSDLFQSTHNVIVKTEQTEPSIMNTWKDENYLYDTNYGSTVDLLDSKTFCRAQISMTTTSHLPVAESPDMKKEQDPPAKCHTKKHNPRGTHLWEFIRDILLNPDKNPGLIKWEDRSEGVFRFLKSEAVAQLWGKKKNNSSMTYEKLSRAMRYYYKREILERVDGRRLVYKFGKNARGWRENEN
# How it was run: as §1
# SPI1 = SPI1 (Homo sapiens, UniProt P17947 1-270); settings: protein: recombinant; tags: N-terminal GST; dsDNA, one strand shown
# How it was run: as §1
# SPIB = SPIB (Homo sapiens, UniProt Q01892 1-262); settings: protein: recombinant; tags: N-terminal GST; dsDNA, one strand shown
# SPIB, sequence (Q01892 whole entry): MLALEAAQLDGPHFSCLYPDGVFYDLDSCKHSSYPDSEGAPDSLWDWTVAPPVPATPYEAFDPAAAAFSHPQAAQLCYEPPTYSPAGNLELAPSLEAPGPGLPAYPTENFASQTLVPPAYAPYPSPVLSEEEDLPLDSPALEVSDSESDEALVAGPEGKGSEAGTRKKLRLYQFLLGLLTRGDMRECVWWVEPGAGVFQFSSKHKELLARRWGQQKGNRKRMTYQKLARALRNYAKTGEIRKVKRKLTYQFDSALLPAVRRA
# How it was run: as §1
# FEV = target: T6, FEV (Homo sapiens, UniProt Q99581 1-238); settings: protein: recombinant; tags: N-terminal GST; dsDNA, one strand shown
# T6 sequence: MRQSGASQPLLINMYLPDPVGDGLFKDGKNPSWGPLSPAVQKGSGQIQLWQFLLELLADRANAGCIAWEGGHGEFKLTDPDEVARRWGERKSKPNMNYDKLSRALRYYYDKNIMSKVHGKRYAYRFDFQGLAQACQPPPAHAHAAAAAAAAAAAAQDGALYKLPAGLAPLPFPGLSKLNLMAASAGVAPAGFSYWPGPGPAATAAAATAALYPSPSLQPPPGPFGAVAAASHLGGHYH
# How it was run: as §1
# ETV5 = ETV5 (Homo sapiens, UniProt P41161 1-510); settings: protein: recombinant; tags: N-terminal GST; dsDNA, one strand shown
# ETV5, sequence (P41161 whole entry): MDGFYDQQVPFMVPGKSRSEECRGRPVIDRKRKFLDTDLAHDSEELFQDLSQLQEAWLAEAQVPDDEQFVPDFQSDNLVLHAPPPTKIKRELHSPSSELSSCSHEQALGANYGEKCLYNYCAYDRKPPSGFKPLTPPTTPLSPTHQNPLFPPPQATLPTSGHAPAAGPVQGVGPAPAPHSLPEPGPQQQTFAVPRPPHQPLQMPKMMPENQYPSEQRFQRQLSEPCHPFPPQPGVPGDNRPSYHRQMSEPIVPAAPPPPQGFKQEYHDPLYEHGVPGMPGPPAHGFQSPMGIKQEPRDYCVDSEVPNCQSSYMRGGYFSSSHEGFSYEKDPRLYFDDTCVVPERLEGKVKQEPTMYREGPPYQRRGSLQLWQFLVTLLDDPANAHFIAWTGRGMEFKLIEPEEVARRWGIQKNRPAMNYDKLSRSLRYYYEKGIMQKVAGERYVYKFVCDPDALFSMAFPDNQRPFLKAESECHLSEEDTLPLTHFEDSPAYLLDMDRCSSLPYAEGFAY
# How it was run: as §1
# HSF1 = HSF1 (Homo sapiens, UniProt Q00613 1-529); settings: protein: recombinant; tags: N-terminal GST; chain copies: 3; dsDNA, one strand shown
# HSF1, sequence (Q00613 whole entry): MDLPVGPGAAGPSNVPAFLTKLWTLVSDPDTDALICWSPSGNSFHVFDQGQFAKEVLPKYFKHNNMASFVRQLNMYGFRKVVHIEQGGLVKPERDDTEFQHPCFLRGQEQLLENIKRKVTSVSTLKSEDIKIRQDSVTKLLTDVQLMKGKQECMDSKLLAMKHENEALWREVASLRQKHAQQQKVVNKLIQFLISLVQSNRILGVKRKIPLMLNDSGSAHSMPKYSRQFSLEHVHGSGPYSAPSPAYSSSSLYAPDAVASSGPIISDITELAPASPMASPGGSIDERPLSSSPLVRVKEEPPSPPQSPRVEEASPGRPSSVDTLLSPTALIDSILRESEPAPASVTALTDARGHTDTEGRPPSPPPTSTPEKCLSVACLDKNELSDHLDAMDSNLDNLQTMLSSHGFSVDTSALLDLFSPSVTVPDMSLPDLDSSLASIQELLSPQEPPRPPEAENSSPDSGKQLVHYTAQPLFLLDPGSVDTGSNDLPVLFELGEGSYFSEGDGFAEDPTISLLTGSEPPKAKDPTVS
# How it was run: as §1
# SPIC = target: T7, SPIC (Homo sapiens, UniProt Q8N5J4 1-248); settings: protein: recombinant; tags: N-terminal GST; dsDNA, one strand shown
# T7 sequence: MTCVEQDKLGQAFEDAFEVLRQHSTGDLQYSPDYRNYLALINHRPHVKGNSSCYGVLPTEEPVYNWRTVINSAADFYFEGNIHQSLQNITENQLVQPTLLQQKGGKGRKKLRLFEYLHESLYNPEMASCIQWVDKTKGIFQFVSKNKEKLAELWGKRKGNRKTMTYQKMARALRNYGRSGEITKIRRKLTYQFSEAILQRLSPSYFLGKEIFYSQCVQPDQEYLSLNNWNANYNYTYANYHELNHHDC
# How it was run: as §1
# ELF4 = ELF4 (Homo sapiens, UniProt Q99607 1-663); settings: protein: recombinant; tags: N-terminal GST; dsDNA, one strand shown
# ELF4, sequence (Q99607 whole entry): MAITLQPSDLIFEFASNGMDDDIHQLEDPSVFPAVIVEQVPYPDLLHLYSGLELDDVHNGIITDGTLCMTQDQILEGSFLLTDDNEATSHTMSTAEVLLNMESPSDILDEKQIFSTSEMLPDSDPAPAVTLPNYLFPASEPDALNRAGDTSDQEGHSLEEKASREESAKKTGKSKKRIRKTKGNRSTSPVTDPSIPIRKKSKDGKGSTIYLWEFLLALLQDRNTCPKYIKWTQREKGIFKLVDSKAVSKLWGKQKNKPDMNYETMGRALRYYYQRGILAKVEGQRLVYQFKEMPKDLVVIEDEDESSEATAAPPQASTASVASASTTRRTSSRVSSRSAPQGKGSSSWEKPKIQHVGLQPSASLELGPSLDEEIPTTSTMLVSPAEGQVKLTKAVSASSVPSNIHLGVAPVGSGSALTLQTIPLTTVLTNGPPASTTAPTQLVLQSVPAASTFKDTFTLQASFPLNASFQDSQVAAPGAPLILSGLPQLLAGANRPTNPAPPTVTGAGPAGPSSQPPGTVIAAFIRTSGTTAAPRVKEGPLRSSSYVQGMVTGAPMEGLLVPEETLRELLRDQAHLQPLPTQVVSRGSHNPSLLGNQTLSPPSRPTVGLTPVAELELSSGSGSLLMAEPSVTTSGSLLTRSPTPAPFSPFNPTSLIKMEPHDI
# How it was run: as §1
# ELK4 = target: T8, ELK4 (Homo sapiens, UniProt P28324-2 1-405); settings: protein: recombinant; tags: N-terminal GST; dsDNA, one strand shown
# T8 sequence: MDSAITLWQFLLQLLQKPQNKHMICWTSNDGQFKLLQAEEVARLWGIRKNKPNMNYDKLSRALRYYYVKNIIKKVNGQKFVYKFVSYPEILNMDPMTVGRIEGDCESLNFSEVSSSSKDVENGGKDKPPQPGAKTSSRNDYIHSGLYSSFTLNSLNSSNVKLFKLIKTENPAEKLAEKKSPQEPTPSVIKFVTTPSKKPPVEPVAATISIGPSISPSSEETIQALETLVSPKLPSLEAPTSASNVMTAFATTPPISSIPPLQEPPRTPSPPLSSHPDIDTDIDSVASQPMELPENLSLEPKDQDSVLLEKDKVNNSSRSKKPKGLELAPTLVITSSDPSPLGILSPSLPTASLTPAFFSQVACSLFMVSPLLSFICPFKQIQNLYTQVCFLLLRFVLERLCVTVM
# How it was run: as §1
# ETV2 = target: T9, ETV2 (Homo sapiens, UniProt O00321 1-342); settings: protein: recombinant; tags: N-terminal GST; dsDNA, one strand shown
# T9 sequence: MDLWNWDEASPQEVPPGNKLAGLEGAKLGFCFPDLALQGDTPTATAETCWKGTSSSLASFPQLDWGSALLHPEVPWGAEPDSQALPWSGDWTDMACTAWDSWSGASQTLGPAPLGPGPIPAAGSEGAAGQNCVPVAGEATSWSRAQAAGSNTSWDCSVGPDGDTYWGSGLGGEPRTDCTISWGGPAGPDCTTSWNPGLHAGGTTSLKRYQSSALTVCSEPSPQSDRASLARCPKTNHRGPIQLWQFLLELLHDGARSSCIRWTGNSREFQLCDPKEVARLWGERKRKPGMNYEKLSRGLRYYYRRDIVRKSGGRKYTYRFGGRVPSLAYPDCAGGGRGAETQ
# How it was run: as §1
# ELF3 = target: T10, ELF3 (Homo sapiens, UniProt P78545 1-371); settings: protein: recombinant; tags: N-terminal GST; dsDNA, one strand shown
# T10 sequence: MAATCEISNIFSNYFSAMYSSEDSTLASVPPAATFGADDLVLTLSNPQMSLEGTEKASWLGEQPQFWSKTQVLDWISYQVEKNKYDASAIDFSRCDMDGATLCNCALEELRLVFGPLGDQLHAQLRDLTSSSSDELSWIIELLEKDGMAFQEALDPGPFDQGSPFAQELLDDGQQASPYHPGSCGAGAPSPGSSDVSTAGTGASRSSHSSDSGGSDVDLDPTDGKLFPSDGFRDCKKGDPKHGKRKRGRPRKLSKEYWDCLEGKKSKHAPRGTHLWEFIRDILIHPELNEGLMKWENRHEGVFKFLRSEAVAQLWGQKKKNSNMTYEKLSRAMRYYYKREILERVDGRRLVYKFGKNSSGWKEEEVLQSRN
# How it was run: as §1
# CRX = CRX (Homo sapiens, UniProt O43186 1-299); settings: protein: recombinant; tags: N-terminal GST; dsDNA, one strand shown
# CRX, sequence (O43186 whole entry): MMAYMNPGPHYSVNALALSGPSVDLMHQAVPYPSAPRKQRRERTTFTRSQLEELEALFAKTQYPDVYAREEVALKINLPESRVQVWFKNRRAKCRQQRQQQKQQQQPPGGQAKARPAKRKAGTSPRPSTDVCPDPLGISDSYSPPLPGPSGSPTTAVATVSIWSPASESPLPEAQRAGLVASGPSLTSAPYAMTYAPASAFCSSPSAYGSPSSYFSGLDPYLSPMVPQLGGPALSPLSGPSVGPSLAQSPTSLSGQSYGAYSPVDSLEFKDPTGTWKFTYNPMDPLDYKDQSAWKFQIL
# How it was run: as §1
# ETV1 = ETV1 (Homo sapiens, UniProt P50549 1-477); settings: protein: recombinant; tags: N-terminal GST; dsDNA, one strand shown
# ETV1, sequence (P50549 whole entry): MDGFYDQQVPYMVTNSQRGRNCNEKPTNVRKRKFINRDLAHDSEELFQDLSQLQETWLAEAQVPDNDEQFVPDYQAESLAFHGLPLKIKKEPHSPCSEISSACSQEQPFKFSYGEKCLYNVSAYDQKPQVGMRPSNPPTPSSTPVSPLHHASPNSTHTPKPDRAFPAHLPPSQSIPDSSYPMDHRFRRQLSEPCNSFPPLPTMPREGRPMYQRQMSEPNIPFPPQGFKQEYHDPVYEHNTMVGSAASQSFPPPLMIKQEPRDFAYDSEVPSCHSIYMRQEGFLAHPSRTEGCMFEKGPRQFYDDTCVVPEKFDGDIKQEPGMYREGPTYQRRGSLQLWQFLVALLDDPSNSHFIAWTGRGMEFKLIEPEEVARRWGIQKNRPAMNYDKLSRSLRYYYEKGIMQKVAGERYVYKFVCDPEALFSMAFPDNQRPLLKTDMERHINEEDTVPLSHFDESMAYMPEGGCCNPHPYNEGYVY
# How it was run: as §1
sequence,measurement,setting,value
AAAAGG,binding signal,FLI1,"1.1 fold enrichment (6-mer frequency, TF over GST control)"
same,binding signal,ELK1,"1.05 fold enrichment (6-mer frequency, TF over GST control)"
same,binding signal,GABPA,"1.25 fold enrichment (6-mer frequency, TF over GST control)"
same,binding signal,ERG,"1.13 fold enrichment (6-mer frequency, TF over GST control)"
same,binding signal,ELF1,"1.1 fold enrichment (6-mer frequency, TF over GST control)"
same,binding signal,EHF,"1.1 fold enrichment (6-mer frequency, TF over GST control)"
same,binding signal,SPI1,"1.48 fold enrichment (6-mer frequency, TF over GST control)"
same,binding signal,SPIB,"1.1 fold enrichment (6-mer frequency, TF over GST control)"
same,binding signal,FEV,"1.06 fold enrichment (6-mer frequency, TF over GST control)"
same,binding signal,ETV5,"1.17 fold enrichment (6-mer frequency, TF over GST control)"
same,binding signal,HSF1,"1.05 fold enrichment (6-mer frequency, TF over GST control)"
same,binding signal,SPIC,"1.18 fold enrichment (6-mer frequency, TF over GST control)"
same,binding signal,ELF4,"1.1 fold enrichment (6-mer frequency, TF over GST control)"
same,binding signal,ELK4,"1 fold enrichment (6-mer frequency, TF over GST control)"
same,binding signal,ETV2,"1.12 fold enrichment (6-mer frequency, TF over GST control)"
same,binding signal,ELF3,"1.2 fold enrichment (6-mer frequency, TF over GST control)"
same,binding signal,CRX,"1.04 fold enrichment (6-mer frequency, TF over GST control)"
same,binding signal,ETV1,"1.19 fold enrichment (6-mer frequency, TF over GST control)"
